Several values for one entry are separate records, joined by “and”; a condition that tells them apart may be missing. Equal entries are not always repeated. Results filed as inconclusive are left out. A number with no mark means an inactive call. Activity calls are given as the source filed them. Calls come from the whole dose curve; as a rule, active = well fitted cell-killing curve with a large enough effect; inconclusive = small, poorly fitted or top-dose-only effect, or effect the other way; inactive = no such curve, though single readings can be large or run the other way.
Assay: Viability qHTS for spleen associated tyrosine kinase inhibitor (SYKi) drug resistant MV4-11 cells (AID 1963824); note: nearly all actives have a fitted effect of over 35% in size
Details: SYKi-resistant MV4-11 viability, CellTiter-Glo, 72 h; series mostly up to 45 µM; viability, % of control: at the top concentration
How it was run: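 CellTiter-Glo luminescence, read 10 min after reagent addition, reports viability after a 72 hr compound exposure. Cells are an MV4-11 line made resistant to SYK inhibition, seeded at 500 per well onto compound-containing plates.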
Potency is the fitted concentration of half-maximal effect.

Structure (SMILES) | viability, % of control [%] | Potency
Cc1ncsc1CCCl | 80.6 | 
Cc1nnc2n1-c1sc(CCC(=O)N3CCOCC3)cc1C(c1ccccc1Cl)=NC2 | 99.1 | 
CNCC(O)c1ccc(O)cc1 (centres undefined) | 91.2 | 
CCN1CCN(C(=O)Cc2ccc(Nc3ncc(F)c(Nc4ccc(C(=O)Nc5ccccc5Cl)cc4)n3)cc2)CC1 |  | 0.525 µM (active)
CCCC[N+]1(C)[C@H]2CC(OC(=O)[C@H](CO)c3ccccc3)C[C@H]1[C@H]1O[C@H]12 (some centres undefined) | 93.3 | 
C[C@@H]1CN(Cc2ccc(F)cc2)CCN1C(=O)COc1ccc(Cl)cc1NC(N)=O |  | 0.82 µM (active)
CC1(N2CCC(n3c([C@@H]4CCCNC4)nc4ccccc43)CC2)CCCCCCC1 |  | 9.2 µM (active) and 7.42 µM (active)
O=S(=O)(F)Cc1ccccc1 | 86.9 | 
CC(C)NCC(O)c1ccc(N)c(C#N)c1 (centres undefined) | 65.8 | 
COC[C@H]1OC(=O)c2coc3c2[C@@]1(C)C1=C(C3=O)[C@@H]2CC[C@H](O)[C@@]2(C)C[C@H]1OC(C)=O |  | 1.66 µM (active)
O=C(O)C(Cl)Cl |  | inactive
O=C(O)CCCc1ccc(N(CCCl)CCCl)cc1 | 85.7 | 
CCC(=O)O[C@@H]1C=C2CCC3C(CCC4(C)C3CC[C@@H]4OC(=O)CC)C2CC1 (some centres undefined) | 90.3 | 
O=c1cccc2n1CC1CNC[C@H]2C1 | 98.8 | 
O=C(CCl)c1ccc(Cl)cc1Cl | 82.5 | 
CCC1(c2ccc(N)cc2)CCC(=O)NC1=O (centres undefined) |  | inactive
COC[C@H]1OC(=O)c2coc3c2[C@@]1(C)C1=C(C3=O)C2CCC(=O)[C@@]2(C)C[C@H]1OC(C)=O (some centres undefined) |  | 16.4 µM (active) and 3.72 µM (active)
COc1ccc(N(C(=O)Oc2c(C)cccc2C)c2ccnc(Nc3ccc(N4CCN(C)CC4)cc3)n2)c(OC)c1 |  | 1.16 µM (active) and 2.35 µM (active)
CC(=O)OC1(c2ccccc2)CCN(CCc2ccccc2)CC1 |  | 44.1 µM (active)
CCOP(=O)(OCC)C(C)NC(=O)N(CCCl)N=O (centres undefined) |  | 16.6 µM (active)

Structure (SMILES) | viability, % of control [%] | Potency
CC1(C)C(=O)N(c2ccc(C#N)c(C(F)(F)F)c2)C(=S)N1Cc1ccc(-c2cn[nH]n2)cc1 |  | 14.8 µM (active)
Oc1cc(Cl)ccc1Oc1ccc(Cl)cc1Cl |  | 7.85 µM (active) and 16.8 µM (active)
NCCc1cc(O)c(O)cc1O | 82.9 | 
COC[C@@H](NC(C)=O)C(=O)NCc1ccccc1 | 94.6 | 
COc1cc(CC(C)N)c(OC)cc1Br (centres undefined) |  | 11.3 µM (active)
CC(C)N(CCNC(=O)CN1CCCC1=O)C(C)C | 107 | 
N=c1c2c(-c3ccccc3)c(-c3ccccc3)n(Cc3ccccc3)c2ncn1C1CCC(O)CC1 (centres undefined) |  | 0.372 µM (active)
Oc1ccc(Cl)cc1 | 87.5 | 
O=C(Nc1ccncc1)C(=O)c1cn(Cc2ccc(Cl)cc2)c2ccccc12 |  | 0.166 µM (active)
CCN1CCCC1CNC(=O)C(O)(c1ccccc1)c1ccccc1 (centres undefined) | 75.5 | 
CC(C)=C[C@@H]1[C@@H](C(=O)OCc2coc(Cc3ccccc3)c2)C1(C)C | 69.7 | 
O=c1[nH]c2ccccc2n1C1CCN(Cc2ccc(-c3[nH]c4cc5ncnc5cc4nc3-c3ccccc3)cc2)CC1 |  | 1.84 µM (active)
CCC1(C2=NCCN2)Cc2ccccc2O1 (centres undefined) | 69.2 | 
C[C@]12CC[C@@H]3c4ccc(OC(=O)N(CCCl)CCCl)cc4CC[C@H]3[C@@H]1CC[C@@H]2OP(=O)(O)O |  | inactive
O=C(O)c1nn(Cc2ccc(Cl)cc2Cl)c2ccccc12 |  | inactive
COc1ccc(C(=O)c2c(C)n(CCN3CCOCC3)c3cc(I)ccc23)cc1 |  | 10.5 µM (active)
N[C@@H](Cc1ccc(Oc2cc(I)c(O)c(I)c2)c(I)c1)C(=O)O | 75.6 | 
Clc1cccc(SC2CCNCC2)n1 | 73.1 | 
COc1ccc(C(=O)N2CCCC2=O)cc1 |  | inactive

Source: PubChem BioAssay (NCATS)
